Only some compounds are listed: those with a hit (about 8% of all), similar ones and a draw of the others.
Lassa entry inh: qHTS for Inhibitors of binding or entry into cells for Lassa Virus; Potency, µM (highest dose often 37.9 µM), for inactives: top-dose activity change, negative = inhibition, actives largely listed as inhibitors; 300,000 tested, 1.2% active; AID 540256, 2011; Lassa virus pseudotype entry inhibition, cell reporter; calls by dose curve; tested in HEK293 cells; further: potency means the concentration at half of the fitted maximal effect; on the % scale 0 is the no-effect control and ±100 the full control effect; nearly all actives have a fitted effect of over 50% in size
FMDV antiviral: High Throughput Screening for Foot and Mouth Disease Virus Antivirals | Potency, µM (doses to about 57.9 µM), without a hit: top-dose activity change, negative = inhibition, usual class: inhibitors | FMDV antiviral cell-based qHTS | AID 1159524, 2015 | 410,000 tested, 1.2% active; calls by dose curve; tested in HEK293T cells; further: read-out not given here; potency means the concentration at half of the fitted maximal effect; on the % scale 0 is the no-effect control and ±100 the full control effect; nearly all actives have a fitted effect of over 45% in size
HCMV antiviral: qHTS Assay for inhibitors of the human cytomegalovirus (HCMV) | HFF cells, HCMV-luciferase reporter, 72 h; hits give low values | activity change, negative = inhibition, % at 57.5 µM | 410,000 tested, 4.5% active | AID 1259415, 2018; in the data active means activity change below about -60%; inconclusive means no clear call, values can overlap the other calls; inactive means above about -39%; further: on the % scale 0 is the no-effect control and ±100 the full control effect
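Inhibition of viral replication was scored as loss of reporter luminescence in HFFs infected with HCMV-luciferase (MOI 1 PFU/cell) for 72 h; compounds tested at 2 doses, normalized to buffer and Salinomycin controls.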
SARS PLpro yeast: qHTS of Yeast-based Assay for SARS-CoV PLP; S. cerevisiae expressing SARS-CoV PLpro, growth rescue; Potency, µM (highest dose often 32.9 µM), without a hit: at the top dose activity, positive = growth rescue, hits mostly activators; 330,000 tested, 0.19% active; calls by dose curve; further: potency means the concentration at half of the fitted maximal effect; 0% is about no effect; nearly all actives have a fitted effect of over 55% in size
HCV inh: qHTS Assay for Inhibitors of Hepatitis C Virus (HCV) | Huh7.5.1 HCVcc-Cre infection, luciferase reporter, 44 h | 340,000 tested, 3.4% active | AID 651820, 2012 | Potency, µM (doses to about 41.8 µM), for the others: at the top dose activity change, negative = inhibition, actives largely listed as inhibitors; active means well fitted inhibition curve with a large enough effect; inconclusive means small, poorly fitted or top-dose-only effect, or another doubt; inactive means no such curve, though single readings can be large or run the other way; further: potency means the concentration at half of the fitted maximal effect; on the % scale 0 is the no-effect control and ±100 the full control effect
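Luciferase read-out (15 sec integration) after a 15 min room-temperature substrate step quantifies HCVcc-Cre infection. Cells, 1,000 per well, had compound added 4 h post-plating, then virus at ~0.5 moi, and were cultured 44 h.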
Marburg entry inh: qHTS for inhibitors of binding or entry into cells for Marburg Virus | 300,000 tested, 1.8% active | Potency, µM (series often up to 37.8 µM), without a hit: at the top dose activity change, negative = inhibition, usual class: inhibitors | Marburg virus pseudotyped entry inhibition, cell reporter; calls by dose curve; tested in HEK293 cells; further: potency means the concentration at half of the fitted maximal effect; on the % scale 0 is the no-effect control and ±100 the full control effect
* = called active by the depositor; ? = inconclusive; / = not tested or not shown; + = active, no number; ! = not confirmed by another sample; [ ] = dose if it differs, or a comment.

SMILES	Lassa entry inh	FMDV antiviral	HCMV antiviral	SARS PLpro yeast	HCV inh	Marburg entry inh
CN(C)CCNC(=O)c1ccc2c(=O)n(Cc3ccc(Cl)cc3)c(=S)[nH]c2c1	?	-10%	12	-2%	?	?
CCn1c2ccc(C)cc2c2nnc(SCCN3CCOCC3)nc21	?	?	?	2%	-5%	?
COc1cccc(NC(=O)C2CCCN(c3ncnc4onc(C)c34)C2)c1 (stereo not given)	?	?	-31	/	/	/
Cc1ccc2c(c1)-c1nc(-c3ccccc3)cc(-c3ccccc3)c1CO2	7%[46.1 µM]	-12%	0	/	/	?
COC(=O)CN1C(=O)[C@H]2[C@@H](c3ccc(C)o3)N3C(=O)CN(Cc4ccccc4)C(=O)[C@@]3(C)[C@H]2C1=O	/	-5%	-83*	-1%	13%	/
COc1ccc(/C=N\NC(=O)c2cc(O)c(O)c(O)c2)cc1COc1ccc(C(=O)OCC(C)C)cc1	/	13%	0	5%	5.6µM*	/
CN(C)c1ccc(C(C(=O)NCc2ccccc2)N(Cc2ccco2)C(=O)c2snc(C(N)=O)c2N)cc1 (stereo not given)	?	-10%	-76*	-2%	13µM*	?
Cc1c(C(=O)N/N=C/c2c(O)ccc3ccccc23)nnn1-c1nonc1N	?	-11%	-98*	1%	?	?
Cc1cc(C)c(CN2CCN(C(=O)Cn3ccc(N)nc3=O)CC2)c(C)c1	/	-19%	35	-13%	-38%	/
Cc1cccc(CC2C(=O)Nc3ccccc32)c1 (stereo not given)	6%[46.1 µM]	-4%	-70*	/	/	?
COc1ccc(C(=O)N/N=C/c2ccc(OC)c(COc3ccccc3)c2)cc1	-23%[46.1 µM]	4%	2	1%	?	?
CCOc1ccc(N(C)S(=O)(=O)c2ccc(-c3cc(C)no3)s2)cc1	/	?	-31	-2%	10µM*	/
CCOC(=O)[C@]12Cc3cc(C)ccc3[C@H]1N(Cc1ccccc1)C(=O)c1ccccc12	/	?	-13	/	-12%[8.37 µM]	/
COc1ccccc1N1C(=O)CC1(C#N)c1ccc(OCc2ccccc2)cc1 (stereo not given)	?	-26%	57	-14%	-4%	?
O=C(Nc1ccc(Cl)c(Cl)c1)OCc1cnc(Cl)s1	17%	4%	1	0%	11µM*	-7%
O=C(CCCN1CCC(O)(c2ccc(Cl)cc2)CC1)c1ccc(F)cc1	?	-16%	17	-5%	?	10µM*
CC(=O)NC(=S)Nc1ccc(NC(=S)NC(=O)/C=C/c2ccco2)cc1	?	28%	-79*	0%	-15%	-25%
COc1ccc(CN(C(=O)c2snc(C(N)=O)c2N)C(C(=O)NC2CCCC2)c2ccc(OC)cc2)cc1 (stereo not given)	?	-3%	-6	-1%	?	-19%[46.1 µM]
COc1cccc(-c2nc(NCCN3CCOCC3)c3ccccc3n2)c1	/	13%	/	/	/	/
Cc1ccc(S(=O)(=O)CC(=O)N(CCCN2CCOCC2)c2nc3c(F)cccc3s2)cc1	16%	6%	17	-3%	2%	4%[46.1 µM]
COc1cc(Cl)c(C)cc1NC(=O)c1cc(CN2CCOCC2)on1	-3%[46.1 µM]	-12%	-1	/	/	/
Nc1nonc1-n1nnc(C(=O)N/N=C/c2ccncc2)c1-c1cccs1	5%[46.1 µM]	26%	+	?	12%	2%[46.1 µM]
CN(c1ccccc1)S(=O)(=O)c1cccc(NC(=O)CSc2nnc(N)s2)c1	?	?	-16	9%	?	18µM*
CCOC(=O)c1c(C)[nH]c(C)c1S(=O)(=O)N1CCN(c2ccccc2OC)CC1	-3%[46.1 µM]	20%	36	/	/	/
Cc1ncc2c(c1CNC(=O)c1ccc3c(c1)OCO3)CCN(C(=O)c1scc3c1CCCC3)C2	/	-16%	/	/	/	/
O=C(COc1ccccc1Cl)Nc1nc2c(s1)CCCC2	?	39%	-25	/	/	?
CCCN1CCN(CCCNC(=O)c2cc3c(s2)-c2c(C)cccc2OC3)CC1	/	-2%	-70*!	22%	2.5µM*	?
Cc1c(-c2cccc(NC(=O)c3ccco3)c2)nc2ncccn12	9%	-2%	-76*	0%	?	5%[46.1 µM]
CNc1cc(-c2ccccc2C(F)(F)F)ncn1	/	3%	/	/	/	/
O=C1NC(=O)N2CCSC2(Cc2ccccc2)N1 (stereo not given)	10%[46.1 µM]	1%	-98*	/	22%	0%

Screens: PubChem BioAssay, National Center for Advancing Translational Sciences (NCATS)
